{
  "source": "PubChem BioAssay (EPA / NIEHS)",
  "note": "Active and inactive are the calls of the source. The calls were made as follows: active = hit-call score of the fitted dose curve at least 0.9, where 1 is the maximum; inactive = score below 0.9.",
  "data": [
    {"read-out": "Keratin 19 (KRT19), KRT19 (gene 3880)", "experiment": "LTEA_HepaRG_KRT19: Life Technologies and Expression Analysis (LTEA) Assay for Keratin 19 (KRT19) using HepaRG (AID 2283512)", "settings": "mRNA level, 48 h; actives raise or lower the signal", "outline": "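Differentiated human HepaRG cells, plated 48 h, were exposed in duplicate for 48 h in serum-free induction medium to eight half-log concentrations up to 100 uM in 0.5% DMSO. KRT19 mRNA was quantified by qRT-PCR, normalized to ACTB, GAPDH and POLR2A, and fitted bidirectionally versus DMSO.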", "values": [
      {"smiles": "COc1cc2c(c(OC)c1OC)-c1ccc(OC)c(=O)cc1[C@@H](NC(C)=O)CC2", "outcome": "inactive"},
      {"smiles": "CCn1nc(C)c2c1C(=O)NCC(c1ccc(O)cc1)=N2", "AC50": "1.84 µM (active)"},
      {"smiles": "CCCCCCCCCC", "outcome": "inactive"},
      {"smiles": "O=C(O)c1ccc2c(c1)nc(C(=O)NC1CCN(C3CC3)CC1)n2Cc1cc(-c2ccc(Cl)s2)on1", "outcome": "inactive"},
      {"smiles": "Nc1ccn([C@@H]2O[C@H](CO)[C@@H](O)[C@@H]2O)c(=O)n1", "outcome": "inactive"},
      {"smiles": "NC(=O)NN=Cc1ccc([N+](=O)[O-])o1", "outcome": "inactive"},
      {"smiles": "OC(Cn1cncn1)(Cn1cncn1)c1ccc(F)cc1F", "outcome": "inactive"},
      {"smiles": "OCc1ccccc1", "outcome": "inactive"},
      {"smiles": "NNC(=O)c1ccncc1", "outcome": "inactive"},
      {"smiles": "CCc1ccc(O)c(C(C)(C)C)c1", "outcome": "inactive"},
      {"smiles": "CCOC(N)=O", "outcome": "inactive"},
      {"smiles": "CC(C)CCCCCCOC(=O)C1CCCCC1C(=O)OCCCCCCC(C)C", "note": "(centres undefined)", "outcome": "inactive"},
      {"smiles": "c1ccc(C(O[C@@H]2CCCN(CCc3ccc4c(c3)OCO4)C2)c2ccccc2)cc1", "AC50": "40.3 µM (active)"},
      {"smiles": "CC(C)C(=O)Nc1ccc([N+](=O)[O-])c(C(F)(F)F)c1", "AC50": "23.5 µM (active)"},
      {"smiles": "NC(=O)N(O)[C@@H]1COc2cc(OCc3ccccc3)ccc21", "outcome": "inactive"},
      {"smiles": "O=c1[nH]cnc2c1ncn2[C@H]1CC[C@@H](CO)O1", "outcome": "inactive"},
      {"smiles": "NC(N)=O", "outcome": "inactive"},
      {"smiles": "COCc1nnc(-c2ccc[n+]([O-])c2)n1-c1c(Cl)c(Cl)cc2[nH]c(=O)c(=O)[nH]c12", "outcome": "inactive"},
      {"smiles": "OC[C@H]1O[C@@H]2O[C@H]3[C@H](O)[C@@H](O)[C@@H](O[C@H]4[C@H](O)[C@@H](O)[C@@H](O[C@H]5[C@H](O)[C@@H](O)[C@@H](O[C@H]6[C@H](O)[C@@H](O)[C@@H](O[C@H]7[C@H](O)[C@@H](O)[C@@H](O[C@H]1[C@H](O)[C@H]2O)O[C@@H]7CO)O[C@@H]6CO)O[C@@H]5CO)O[C@@H]4CO)O[C@@H]3CO", "outcome": "inactive"},
      {"smiles": "CC(C)CC(C)O", "note": "(centres undefined)", "outcome": "inactive"},
      {"smiles": "CCCCN1C(=O)[C@@H]([C@H](O)C2CCCCC2)NC(=O)C12CCN(Cc1ccc(Oc3ccc(C(=O)O)cc3)cc1)CC2", "outcome": "inactive"},
      {"smiles": "CC(C)c1nnc2ccc(-c3ocnc3-c3cc(F)ccc3F)cn12", "AC50": "18.7 µM (active)"},
      {"smiles": "CNC(C)=O", "outcome": "inactive"},
      {"smiles": "OCCNCCO", "AC50": "50 µM (active)"},
      {"smiles": "C=CN1CCCC1=O", "outcome": "inactive"},
      {"smiles": "CCCCCCCCN(C)C", "outcome": "inactive"},
      {"smiles": "c1ccc2ncccc2c1", "outcome": "inactive"},
      {"smiles": "CCCCCCOC(=O)CC(CC(=O)OCCCCCC)(OC(=O)CCC)C(=O)OCCCCCC", "outcome": "inactive"},
      {"smiles": "CCc1cccc(CC)c1N", "outcome": "inactive"},
      {"smiles": "O=C1CN(N=Cc2ccc([N+](=O)[O-])o2)C(=O)N1", "AC50": "88.7 µM (active)"},
      {"smiles": "CCCC(CCC)C(=O)O", "outcome": "inactive"},
      {"smiles": "Cc1ncc([C@@H](CCCCCCc2ccc3c(n2)NCCC3)CC(=O)O)cn1", "outcome": "inactive"},
      {"smiles": "CCCCCCCCCCCCCCCCOS(=O)(=O)O", "outcome": "inactive"},
      {"smiles": "CCN(CC)C(=S)SSC(=S)N(CC)CC", "outcome": "inactive"}
    ]}
  ]
}
